High-throughput results (PubChem BioAssay)
This is a sample that favours compounds with a hit; in the whole collection about 11% have one here.
Tau fibril FP: qHTS for Inhibitors of Tau Fibril Formation, Fluorescence Polarization; Microtubule-associated protein tau (Homo sapiens), P10636; K18 P301L tau heparin fibrillization, Alexa594 FP, 6 h; Potency, µM (highest dose often 57.7 µM), inactives show at the top dose activity, negative = inhibition, most hits filed as inhibitors; actives 0.39% (n = 280,000); also: potency is read from the fitted curve at half-maximal effect; nearly all actives have a fitted effect of over 55% in size
Target sequence (P10636 561-689 P618L limits assumed): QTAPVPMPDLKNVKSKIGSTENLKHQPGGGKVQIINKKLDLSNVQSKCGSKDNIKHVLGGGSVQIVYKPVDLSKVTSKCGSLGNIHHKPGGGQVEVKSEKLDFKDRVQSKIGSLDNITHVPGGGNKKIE
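Steps: dispense K18 P301L tau (15 uM plus 0.24 uM Alexa 594 tracer, final) in pH 7 sodium acetate; add compound; add heparin (20 uM final); incubate 6 hr, 37 C; add ThT (30 uM final); after 1 hr ambient, read FP.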
Coupling enz: qHTS Assay for Inhibitors of Fructose-1,6-bisphosphate Aldolase from Giardia Lamblia: Coupling assay counterscreen; AID 2472, 2010; coupling enzyme system counterscreen, AmpLite Red fluorescence; actives 0.67% (n = 290,000); activity change, negative = inhibition, % at 58.2 µM, hits read low; in the data active = activity change below about -30%
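Counterscreen of the coupled detection system alone, without aldolase: glyceraldehyde-3-phosphate coupling enzymes plus AmpLite Red readout. Compounds at 57.5 uM final, 10 min RT preincubation, 20 min RT reaction, fluorescence 525/598 nm.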
G9a inh: qHTS Assay for Inhibitors of Histone Lysine Methyltransferase G9a. Histone-lysine N-methyltransferase EHMT2 (Homo sapiens), Q96KQ7. G9a H3K9 monomethylation, AlphaScreen, 2 h. Potency, µM (doses to about 102 µM), inactives show at the highest dose activity, negative = inhibition, usual class: inhibitors. actives 8.8% (n = 350,000). AID 504332, 2011; also: potency is read from the fitted curve at half-maximal effect; nearly all actives have a fitted effect of over 75% in size
Target sequence (Q96KQ7 913-1193 limits assumed): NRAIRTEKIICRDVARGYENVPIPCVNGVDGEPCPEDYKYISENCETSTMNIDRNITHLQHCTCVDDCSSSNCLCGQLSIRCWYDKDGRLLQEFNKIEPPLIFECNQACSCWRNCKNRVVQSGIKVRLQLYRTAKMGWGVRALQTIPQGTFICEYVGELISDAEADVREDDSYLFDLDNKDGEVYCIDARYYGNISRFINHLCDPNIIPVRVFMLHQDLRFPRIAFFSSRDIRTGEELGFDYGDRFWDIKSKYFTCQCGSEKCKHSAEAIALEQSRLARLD
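Signal arises when biotinylated H3K9 peptide, once monomethylated, bridges streptavidin donor and antibody-captured acceptor beads. Enzyme at 20 nM was preincubated 15 min with test compounds; peptide 500 nM and SAM 20 uM then reacted for 2 h.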
Tau fibril ThT: qHTS for Inhibitors of Tau Fibril Formation, Thioflavin T Binding. Potency, µM (series often up to 57.4 µM), for inactives: at the highest dose activity, negative = inhibition, most hits filed as inhibitors. recombinant tau K18 P301L, heparin-induced fibrillization, ThT fluorescence. actives 2.1% (n = 270,000). AID 1460, 2008; also: potency is read from the fitted curve at half-maximal effect; nearly all actives have a fitted effect of over 55% in size
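Heparin-induced fibrillization of the P301L-mutant K18 repeat-domain fragment of human tau was followed by ThT binding in quantitative high-throughput format.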
Sfp inh: qHTS Assay for Inhibitors of Bacillus subtilis Sfp phosphopantetheinyl transferase (PPTase) | Potency, µM, inactives show largest response in the series, negative = inhibition, most hits filed as inhibitors | actives 3.5% (n = 310,000) | Biochemical Sfp PPTase activity, qHTS | 4'-phosphopantetheinyl transferase ffp (Bacillus subtilis), Q9F4F7;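 also: the enzyme is Sfp with the accession as filed and its product quenches rhodamine fluorescence; potency is read from the fitted curve at half-maximal effect; 0% = enzyme reaction without inhibitor and -100% = no enzyme wells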
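Buffer: 50 mM Hepes-Na pH 7.6, 10 mM MgCl2, 0.01% Nonidet P-40, 0.01% BSA. Enzyme 15 nM, pre-exposed to compound 15 min; substrates then added and fluorescence change tracked over 30 min.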
Tau fluor cs: Counterscreen qHTS for Inhibitors of Tau Fibril Formation, Fluorescence Polarization | tau K18 P301L Alexa594 fluorescence, heparin fibrillization | Potency, µM (highest dose often 57.7 µM), for the others: at the top dose activity change, negative = decrease | actives 0.93% (n = 280,000) | AID 1463, 2008; also: potency is read from the fitted curve at half-maximal effect; nearly all actives have a fitted effect of over 55% in size
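Human tau K18 P301L (15 uM unlabeled, 0.24 uM Alexa 594-labeled) in 100 mM sodium acetate pH 7 with 20 uM heparin, 6 hr at 37 C. ThT 30 uM added, 1 hr ambient; Alexa 594 FP and total fluorescence read at 555/632 nm.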
* hit, by the source's call; [ ] = remark or other dose. Unless noted, calls follow the shape of the dose curve; as a rule, active = well fitted curve in the direction sought with a large enough effect; inconclusive = small, poorly fitted or top-dose-only effect, or another doubt; inactive = no such curve, though single readings can be large; an effect the other way counts as inactive or inconclusive. Unless noted, % is scaled to controls: 0 for no effect and ±100 for the full control effect.

`COc1ccc(NC(=O)C(c2ccc(OC)cc2)N(Cc2ccco2)C(=O)CC2NC(=O)NC2=O)cc1` (stereo not drawn) gave Tau fibril FP -1.3%, Coupling enz 1.1, G9a inh 13.9%[59 µM], Tau fibril ThT -8.9%, Sfp inh 3.6% and Tau fluor cs -9.3%.
`CCOc1ccc(N=Cc2ccc3ccccc3c2)cc1` gave Coupling enz -2.7, G9a inh 16.5% and Sfp inh 11.0%.
`CC(=O)C1=C(O)C(=O)OC1c1ccc(C)cc1` (stereo not drawn) gave Tau fibril FP 1.7%, Coupling enz 5.6, G9a inh -9.9%[59 µM], Tau fibril ThT -4.6%, Sfp inh 7.9% and Tau fluor cs -7.0%.
Screening COc1ccc2c(c1)c(C)cc[n+]2Cc1ccccc1 returned Coupling enz 0.0, G9a inh -23.9% and Sfp inh 20.8%.
Cc1ccc(CNC(=O)c2cccc(Nc3nc4ccccc4n4nnnc34)c2)cc1 was read as Tau fibril FP -6.1%, G9a inh inconclusive, Tau fibril ThT -6.7% and Tau fluor cs -25.0%.
For CC(=O)[C@@H]1[C@@H]2C(=O)N(C3CCCCC3)C(=O)[C@@H]2C2c3ccccc3C=CN21 (stereo partly drawn) the results were Tau fibril FP -14.6%, G9a inh -41.1%[0.501 µM], Tau fibril ThT inconclusive, Sfp inh -28.5% and Tau fluor cs -18.2%.
CS(=O)(=O)N1Cc2ccccc2CC1C(=O)O (stereo not drawn) was read as Tau fibril FP -3.6%, Coupling enz -2.7, G9a inh 39.8µM*, Tau fibril ThT -1.1%, Sfp inh 18.0% and Tau fluor cs 6.1%.
For NC(=O)C1CCN(C2=C(NS(=O)(=O)c3ccc(Br)cc3)C(=O)c3ccccc3C2=O)CC1 the results were Coupling enz -32.1* and Sfp inh -7.9%.
COc1ccc(NS(=O)(=O)c2cc(NC(=O)C3CCCO3)ccc2N2CCCCC2)cc1 (stereo not drawn) was read as Tau fibril FP -3.7%, Coupling enz 1.1, G9a inh 39.8µM*, Tau fibril ThT -12.2%, Sfp inh -4.1% and Tau fluor cs inconclusive.
For Cc1c(/C=N/NC(=O)c2ccccc2O)c2ccccn2c1C(=O)c1ccc(F)cc1 the results were Tau fibril FP 1.6%, Coupling enz 0.2, G9a inh 0.1%[59 µM], Tau fibril ThT 11.7%, Sfp inh 5.5% and Tau fluor cs 11.5%.
For CCOC(=O)C1CCCN(C2=NC(=O)/C(=C/c3ccc(OC)cc3)S2)C1 (stereo not drawn) the results were Coupling enz 2.2, G9a inh -5.4% and Sfp inh 6.5%.
Screening Cc1ccc(S(=O)(=O)c2nc(-c3ccccc3F)oc2NCc2ccccc2)cc1 returned Tau fibril FP -12.6%, G9a inh inconclusive, Tau fibril ThT 6.4% and Tau fluor cs -16.3%.
`CC(=O)Nc1ccc(NC(=O)CSc2nnc(NC(=O)c3ccc(Br)o3)s2)cc1` gave G9a inh 15.8µM* and Sfp inh 4.4%.
Screening Cc1ccc2c(c1)N=C(c1ccccc1)CC(C(Cl)Cl)=N2 returned Tau fibril FP inconclusive, Coupling enz -23.2, Tau fibril ThT 15.8µM*, Sfp inh inconclusive and Tau fluor cs inconclusive.
`CC(C)NC(=O)NC(=O)COC(=O)c1cc[n+]([O-])cc1` gave Tau fibril FP -5.8%, Coupling enz 1.4, G9a inh -16.7%, Tau fibril ThT 3.5%, Sfp inh 15.5% and Tau fluor cs 1.9%.
`COCCn1c(SCC(=O)N2CCCCC2)nc2c(c1=O)SC(C)C2` (stereo not drawn) gave Coupling enz 0.0, G9a inh 66.2% and Sfp inh 4.2%.
Screening Cc1ccccc1C(=O)OCc1cc(=O)n2c(C)csc2n1 returned Tau fibril FP -9.0%, G9a inh 15.3%[59 µM], Tau fibril ThT inconclusive and Tau fluor cs -15.5%.
Screening CC1CCC/C(=C(\C#N)c2nc(-c3cc4ccccc4oc3=O)cs2)C1 (stereo not drawn) returned Tau fibril FP -8.5%, Coupling enz -0.2, G9a inh -3.4%[59 µM], Tau fibril ThT inconclusive, Sfp inh -17.3% and Tau fluor cs inconclusive.
For CC(=O)N1c2ccc(S(=O)(=O)N3CCCCC3)cc2CC1C(=O)NCc1ccc(N(C)C)cc1 (stereo not drawn) the results were G9a inh 39.8µM* and Sfp inh 0.5%.
For O=C(C1CC1)N1CCc2cc(Br)cc(S(=O)(=O)Nc3ccc(C(F)(F)F)cc3)c21 the results were Tau fibril FP -12.6%, G9a inh -0.4%[59 µM], Tau fibril ThT -5.3% and Tau fluor cs -28.9%.
CC(C)[C@@H](CC(=O)N[C@@H]1CCCC[C@H]1C(=O)N[C@H](CC(=O)N[C@@H](CCC(=O)O)CC(=O)O)Cc1ccccc1)NC(=O)C[C@H](Cc1ccccc1)NC(=O)[C@@H]1CNCC[C@H]1N was read as Tau fibril FP -2.4%, Coupling enz -0.6, Tau fibril ThT -2.8%, Sfp inh -24.7% and Tau fluor cs -4.9%.
`Cc1ccccc1-c1nn2c(=O)cc(CN3CCN(C(=O)c4ccccc4Br)CC3)nc2s1` gave Tau fibril FP 3.4%, G9a inh -6.8%[59 µM], Tau fibril ThT inconclusive and Tau fluor cs 3.0%.
For C=CCNc1nc(N)c([N+](=O)[O-])c(NCCO)n1 the results were Tau fibril FP 2.8%, Coupling enz 0.3, G9a inh 18.1%, Tau fibril ThT -6.1%, Sfp inh 23.5% and Tau fluor cs 1.6%.
CC(=O)C1C(=O)CC(c2ccc(Cl)cc2)CC1=O (stereo not drawn) was read as Tau fibril FP 1.8%, Coupling enz 5.7, G9a inh 56.2µM*, Tau fibril ThT -2.0%, Sfp inh 18.4% and Tau fluor cs -7.1%.
Screening CCOC(=O)c1cc2c(ccn2C)n1CC(=O)N1CCC(Cc2ccccc2)CC1 returned Tau fibril FP 7.2%, Coupling enz 1.0, G9a inh 39.8µM*, Tau fibril ThT inconclusive, Sfp inh -15.0% and Tau fluor cs -11.7%.
CCOc1ccccc1N1CCN(c2nc(N)c(C#N)c(CC#N)c2C#N)CC1 was read as Tau fibril FP -7.1%, Coupling enz -9.2, G9a inh inconclusive, Tau fibril ThT inconclusive, Sfp inh 15.8µM* and Tau fluor cs inconclusive.
Screening Cc1nnc(SCC(=O)Nc2sccc2C#N)s1 returned G9a inh 1.9% and Sfp inh -2.0%.
`COc1ccc(N2CCN(CC(O)COc3ccc(C)cc3C)CC2)cc1` (stereo not drawn) gave Tau fibril FP -0.3%, Coupling enz 0.4, G9a inh 39.8µM*, Tau fibril ThT inconclusive, Sfp inh -4.1% and Tau fluor cs inconclusive.
Screening CCN1CCN(C2=C(NS(=O)(=O)c3ccc(Br)cc3)C(=O)c3ccccc3C2=O)CC1 returned G9a inh 44.7µM* and Sfp inh -13.2%.
`C=CCc1cc(C)ccc1OCCOCCN1CCN(C)CC1` gave Coupling enz 3.2, G9a inh 14.1µM* and Sfp inh 79.4µM*.
